Results published in article PMC7862700, “An all-to-all approach to the identification of sequence-specific readers for epigenetic DNA modifications on cytosine”.

Experiments:
Experiment in all cases: DAPPL (digital affinity profiling via proximity ligation, sequencing); 10 mM Tris-HCl pH 7.5, 50 mM NaCl, 1 mM DTT, 4% glycerol, room temperature, 30 min; GST-TFs on glutathione beads, 16-mer random dsDNA library, 0.1% formaldehyde crosslink after washing; high values mean tight binding
[1] = target: T1, FEV (Homo sapiens, UniProt Q99581 1-238); details: protein: recombinant; tags: N-terminal GST; dsDNA, one strand shown
T1 sequence: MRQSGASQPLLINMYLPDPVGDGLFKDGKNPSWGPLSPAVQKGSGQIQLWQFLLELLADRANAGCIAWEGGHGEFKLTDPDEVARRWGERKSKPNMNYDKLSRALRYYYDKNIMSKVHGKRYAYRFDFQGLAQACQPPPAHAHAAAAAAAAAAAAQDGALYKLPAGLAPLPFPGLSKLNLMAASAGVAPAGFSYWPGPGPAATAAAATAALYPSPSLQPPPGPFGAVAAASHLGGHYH
Summary of the method: (§1)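 Pools of DNA-barcoded human transcription factors, expressed in yeast as GST fusions on glutathione beads and combined with a tag-only sample, were incubated with 200 nmole of a 16-mer random double-stranded DNA library. Incubation took 30 min at room temperature in Tris/NaCl/DTT/glycerol buffer and was followed by washing, 0.1% formaldehyde crosslinking, proximity ligation (BsaI/T4 ligase, 1 h, 37 °C), PCR amplification and sequencing on an Illumina NextSeq500. Binding signal is the ratio of a hexamer's read frequency for a factor to its frequency for the tag-only sample.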

[2] = target: ETV5 (Homo sapiens, UniProt P41161 1-510); details: protein: recombinant; tags: N-terminal GST; dsDNA, one strand shown
Summary of the method: as §1

[3] = target: HSF1 (Homo sapiens, UniProt Q00613 1-529); details: protein: recombinant; tags: N-terminal GST; chain copies: 3; dsDNA, one strand shown
Summary of the method: as §1

[4] = target: T2, SPIC (Homo sapiens, UniProt Q8N5J4 1-248); details: protein: recombinant; tags: N-terminal GST; dsDNA, one strand shown
T2 sequence: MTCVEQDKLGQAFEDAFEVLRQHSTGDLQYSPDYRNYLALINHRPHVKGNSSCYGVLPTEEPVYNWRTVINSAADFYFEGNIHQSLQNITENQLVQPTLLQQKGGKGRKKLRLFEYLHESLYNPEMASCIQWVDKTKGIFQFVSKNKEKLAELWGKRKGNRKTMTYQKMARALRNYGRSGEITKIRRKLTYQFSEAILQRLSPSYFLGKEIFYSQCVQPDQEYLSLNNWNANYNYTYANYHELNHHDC
Summary of the method: as §1

[5] = target: ELF4 (Homo sapiens, UniProt Q99607 1-663); details: protein: recombinant; tags: N-terminal GST; dsDNA, one strand shown
Summary of the method: as §1

[6] = target: T3, ELK4 (Homo sapiens, UniProt P28324-2 1-405); details: protein: recombinant; tags: N-terminal GST; dsDNA, one strand shown
T3 sequence: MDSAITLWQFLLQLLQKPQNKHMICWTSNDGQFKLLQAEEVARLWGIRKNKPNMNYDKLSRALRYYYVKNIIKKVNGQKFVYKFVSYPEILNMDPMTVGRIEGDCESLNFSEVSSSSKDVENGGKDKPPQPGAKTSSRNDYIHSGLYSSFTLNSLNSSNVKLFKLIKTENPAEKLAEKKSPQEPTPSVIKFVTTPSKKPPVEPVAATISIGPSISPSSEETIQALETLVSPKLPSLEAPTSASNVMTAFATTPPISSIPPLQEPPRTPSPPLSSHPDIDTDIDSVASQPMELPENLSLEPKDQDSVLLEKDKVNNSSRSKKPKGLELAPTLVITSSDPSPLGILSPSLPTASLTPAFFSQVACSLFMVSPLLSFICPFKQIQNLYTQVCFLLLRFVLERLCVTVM
Summary of the method: as §1

[7] = target: T4, ETV2 (Homo sapiens, UniProt O00321 1-342); details: protein: recombinant; tags: N-terminal GST; dsDNA, one strand shown
T4 sequence: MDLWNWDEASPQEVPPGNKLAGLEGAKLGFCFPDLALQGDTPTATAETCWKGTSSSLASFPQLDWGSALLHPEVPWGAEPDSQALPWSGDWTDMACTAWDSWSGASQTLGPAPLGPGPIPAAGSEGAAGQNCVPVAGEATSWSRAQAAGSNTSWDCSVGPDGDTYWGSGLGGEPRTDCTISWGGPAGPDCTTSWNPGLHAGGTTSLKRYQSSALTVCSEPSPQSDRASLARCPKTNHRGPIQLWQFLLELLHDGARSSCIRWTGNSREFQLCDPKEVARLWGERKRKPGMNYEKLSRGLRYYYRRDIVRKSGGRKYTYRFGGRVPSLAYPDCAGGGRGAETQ
Summary of the method: as §1

[8] = target: T5, ELF3 (Homo sapiens, UniProt P78545 1-371); details: protein: recombinant; tags: N-terminal GST; dsDNA, one strand shown
T5 sequence: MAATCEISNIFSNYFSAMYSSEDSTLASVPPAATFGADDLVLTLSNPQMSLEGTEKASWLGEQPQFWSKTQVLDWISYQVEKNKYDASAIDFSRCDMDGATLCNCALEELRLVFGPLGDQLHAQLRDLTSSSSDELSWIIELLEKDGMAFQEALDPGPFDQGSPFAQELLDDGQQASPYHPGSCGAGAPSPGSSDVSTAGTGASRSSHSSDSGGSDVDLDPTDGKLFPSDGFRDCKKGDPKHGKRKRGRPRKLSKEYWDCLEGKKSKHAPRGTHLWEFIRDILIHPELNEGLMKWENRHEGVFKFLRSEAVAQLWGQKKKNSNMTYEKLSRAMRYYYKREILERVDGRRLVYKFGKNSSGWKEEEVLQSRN
Summary of the method: as §1

[9] = target: CRX (Homo sapiens, UniProt O43186 1-299); details: protein: recombinant; tags: N-terminal GST; dsDNA, one strand shown
Summary of the method: as §1

[10] = target: ETV1 (Homo sapiens, UniProt P50549 1-477); details: protein: recombinant; tags: N-terminal GST; dsDNA, one strand shown
Summary of the method: as §1

[11] = target: T6, ERF (Homo sapiens, UniProt P50548 1-548); details: protein: recombinant; tags: N-terminal GST; dsDNA, one strand shown
T6 sequence: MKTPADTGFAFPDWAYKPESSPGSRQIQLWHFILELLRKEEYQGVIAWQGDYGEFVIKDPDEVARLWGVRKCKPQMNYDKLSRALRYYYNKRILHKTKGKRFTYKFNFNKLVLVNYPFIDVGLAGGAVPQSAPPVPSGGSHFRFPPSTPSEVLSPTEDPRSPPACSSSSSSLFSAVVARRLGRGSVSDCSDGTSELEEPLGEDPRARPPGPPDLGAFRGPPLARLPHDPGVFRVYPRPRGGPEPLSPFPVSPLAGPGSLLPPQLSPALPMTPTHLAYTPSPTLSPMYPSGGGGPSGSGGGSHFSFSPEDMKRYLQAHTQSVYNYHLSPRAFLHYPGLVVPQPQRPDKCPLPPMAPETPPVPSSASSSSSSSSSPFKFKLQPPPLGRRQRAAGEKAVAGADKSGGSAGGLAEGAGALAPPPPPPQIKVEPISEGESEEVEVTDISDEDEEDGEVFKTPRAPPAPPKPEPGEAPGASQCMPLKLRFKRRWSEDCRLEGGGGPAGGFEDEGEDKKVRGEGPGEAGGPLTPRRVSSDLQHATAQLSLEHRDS
Summary of the method: as §1

[12] = target: T7, ETV3L (Homo sapiens, UniProt Q6ZN32 1-361); details: protein: recombinant; tags: N-terminal GST; dsDNA, one strand shown
T7 sequence: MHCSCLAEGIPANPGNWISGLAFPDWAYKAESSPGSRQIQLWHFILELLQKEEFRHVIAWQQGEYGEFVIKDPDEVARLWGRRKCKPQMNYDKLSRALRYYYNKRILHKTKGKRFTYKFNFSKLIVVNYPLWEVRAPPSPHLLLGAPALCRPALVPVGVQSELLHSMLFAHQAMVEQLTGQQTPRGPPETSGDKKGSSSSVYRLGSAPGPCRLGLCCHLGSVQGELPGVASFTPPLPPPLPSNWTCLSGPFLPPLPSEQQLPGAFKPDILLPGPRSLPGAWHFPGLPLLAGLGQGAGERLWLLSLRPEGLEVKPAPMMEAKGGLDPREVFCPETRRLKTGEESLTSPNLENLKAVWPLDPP
Summary of the method: as §1

[13] = target: T8, ETS2 (Homo sapiens, UniProt P15036 1-469); details: protein: recombinant; tags: N-terminal GST; dsDNA, one strand shown
T8 sequence: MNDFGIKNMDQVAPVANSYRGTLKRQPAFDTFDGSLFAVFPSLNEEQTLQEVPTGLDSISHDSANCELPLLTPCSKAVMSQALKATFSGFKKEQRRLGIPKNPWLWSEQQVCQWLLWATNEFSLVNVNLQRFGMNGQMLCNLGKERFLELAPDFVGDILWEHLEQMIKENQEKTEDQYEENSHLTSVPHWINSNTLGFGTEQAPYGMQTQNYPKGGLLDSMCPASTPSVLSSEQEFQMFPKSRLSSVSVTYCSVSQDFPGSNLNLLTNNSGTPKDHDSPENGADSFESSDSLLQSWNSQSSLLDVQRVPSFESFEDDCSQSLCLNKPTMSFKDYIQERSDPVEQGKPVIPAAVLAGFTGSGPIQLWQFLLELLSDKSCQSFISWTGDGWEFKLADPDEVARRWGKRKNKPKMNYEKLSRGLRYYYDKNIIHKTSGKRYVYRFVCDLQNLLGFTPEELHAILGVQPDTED
Summary of the method: as §1

[14] = target: T9, SPDEF (Homo sapiens, UniProt O95238 1-335); details: protein: recombinant; tags: N-terminal GST; dsDNA, one strand shown
T9 sequence: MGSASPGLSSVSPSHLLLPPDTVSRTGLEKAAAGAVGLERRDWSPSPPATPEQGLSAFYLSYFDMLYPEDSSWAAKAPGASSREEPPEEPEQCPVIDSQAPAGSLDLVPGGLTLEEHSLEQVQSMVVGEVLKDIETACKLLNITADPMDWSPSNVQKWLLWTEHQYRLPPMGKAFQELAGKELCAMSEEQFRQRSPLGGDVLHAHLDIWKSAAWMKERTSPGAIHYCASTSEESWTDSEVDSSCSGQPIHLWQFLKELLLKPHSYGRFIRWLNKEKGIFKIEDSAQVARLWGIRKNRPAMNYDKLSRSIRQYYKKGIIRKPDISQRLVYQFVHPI
Summary of the method: as §1

[15] = target: T10, ETV7 (Homo sapiens, UniProt Q9Y603 1-341); details: protein: recombinant; tags: N-terminal GST; dsDNA, one strand shown
T10 sequence: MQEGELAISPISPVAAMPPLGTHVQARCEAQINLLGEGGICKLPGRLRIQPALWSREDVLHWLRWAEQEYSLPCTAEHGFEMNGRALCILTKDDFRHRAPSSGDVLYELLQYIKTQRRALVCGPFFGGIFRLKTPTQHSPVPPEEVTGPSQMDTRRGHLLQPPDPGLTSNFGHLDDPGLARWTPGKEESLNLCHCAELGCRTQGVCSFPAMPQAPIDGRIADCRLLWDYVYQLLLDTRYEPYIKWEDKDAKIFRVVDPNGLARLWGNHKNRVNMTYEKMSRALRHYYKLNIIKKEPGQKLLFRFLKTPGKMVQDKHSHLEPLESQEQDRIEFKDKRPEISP
Summary of the method: as §1

[16] = target: T11, ELF5 (Homo sapiens, UniProt Q9UKW6-2 1-255); details: protein: recombinant; tags: N-terminal GST; dsDNA, one strand shown
T11 sequence: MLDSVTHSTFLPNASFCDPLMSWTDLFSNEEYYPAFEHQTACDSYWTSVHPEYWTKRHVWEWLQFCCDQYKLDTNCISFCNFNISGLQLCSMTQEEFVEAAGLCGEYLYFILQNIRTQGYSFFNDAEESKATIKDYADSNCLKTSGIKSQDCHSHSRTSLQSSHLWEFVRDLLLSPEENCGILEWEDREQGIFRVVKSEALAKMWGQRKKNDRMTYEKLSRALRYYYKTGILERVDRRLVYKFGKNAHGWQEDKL
Summary of the method: as §1

[17] = target: T12, ETV3 (Homo sapiens, UniProt P41162-2 1-143); details: protein: recombinant; tags: N-terminal GST; dsDNA, one strand shown
T12 sequence: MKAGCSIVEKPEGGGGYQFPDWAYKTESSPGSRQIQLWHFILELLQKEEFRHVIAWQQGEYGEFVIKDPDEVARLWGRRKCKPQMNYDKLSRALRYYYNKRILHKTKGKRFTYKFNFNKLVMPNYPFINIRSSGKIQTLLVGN
Summary of the method: as §1

[18] = target: ETV6 (Homo sapiens, UniProt P41212 1-452); details: protein: recombinant; tags: N-terminal GST; dsDNA, one strand shown
Summary of the method: as §1

Sequence of ETV1 (P50549 whole entry): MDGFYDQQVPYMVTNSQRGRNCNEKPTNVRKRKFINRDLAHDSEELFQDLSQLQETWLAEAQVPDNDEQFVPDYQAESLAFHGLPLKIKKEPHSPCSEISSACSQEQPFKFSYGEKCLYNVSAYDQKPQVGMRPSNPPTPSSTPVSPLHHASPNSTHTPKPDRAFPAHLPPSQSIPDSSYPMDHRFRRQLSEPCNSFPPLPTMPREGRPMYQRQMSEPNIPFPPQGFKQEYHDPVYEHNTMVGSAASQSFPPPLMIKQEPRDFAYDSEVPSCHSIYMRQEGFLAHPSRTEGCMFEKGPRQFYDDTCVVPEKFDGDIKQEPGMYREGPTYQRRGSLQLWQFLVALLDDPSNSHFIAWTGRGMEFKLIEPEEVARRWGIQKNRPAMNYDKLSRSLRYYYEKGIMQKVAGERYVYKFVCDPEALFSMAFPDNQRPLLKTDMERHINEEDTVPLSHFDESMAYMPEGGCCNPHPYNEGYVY
Sequence of ELF4 (Q99607 whole entry): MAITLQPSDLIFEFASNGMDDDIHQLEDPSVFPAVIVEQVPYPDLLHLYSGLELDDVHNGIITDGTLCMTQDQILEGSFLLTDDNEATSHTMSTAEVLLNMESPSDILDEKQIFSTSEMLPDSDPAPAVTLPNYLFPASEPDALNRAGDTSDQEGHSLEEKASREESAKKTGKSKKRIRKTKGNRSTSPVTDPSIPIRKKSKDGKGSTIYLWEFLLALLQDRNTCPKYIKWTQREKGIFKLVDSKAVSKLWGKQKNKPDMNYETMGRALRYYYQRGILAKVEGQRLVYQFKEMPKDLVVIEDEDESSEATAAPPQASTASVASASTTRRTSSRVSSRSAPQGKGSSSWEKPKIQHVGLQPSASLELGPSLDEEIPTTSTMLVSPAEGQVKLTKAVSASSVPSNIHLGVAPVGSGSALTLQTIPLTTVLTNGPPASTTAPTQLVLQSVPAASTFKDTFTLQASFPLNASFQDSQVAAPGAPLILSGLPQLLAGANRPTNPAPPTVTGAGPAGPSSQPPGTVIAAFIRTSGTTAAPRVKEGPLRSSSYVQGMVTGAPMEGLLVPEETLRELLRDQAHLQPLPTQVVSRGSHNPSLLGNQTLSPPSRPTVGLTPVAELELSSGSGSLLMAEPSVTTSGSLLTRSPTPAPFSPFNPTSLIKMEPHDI
Sequence of ETV6 (P41212 whole entry): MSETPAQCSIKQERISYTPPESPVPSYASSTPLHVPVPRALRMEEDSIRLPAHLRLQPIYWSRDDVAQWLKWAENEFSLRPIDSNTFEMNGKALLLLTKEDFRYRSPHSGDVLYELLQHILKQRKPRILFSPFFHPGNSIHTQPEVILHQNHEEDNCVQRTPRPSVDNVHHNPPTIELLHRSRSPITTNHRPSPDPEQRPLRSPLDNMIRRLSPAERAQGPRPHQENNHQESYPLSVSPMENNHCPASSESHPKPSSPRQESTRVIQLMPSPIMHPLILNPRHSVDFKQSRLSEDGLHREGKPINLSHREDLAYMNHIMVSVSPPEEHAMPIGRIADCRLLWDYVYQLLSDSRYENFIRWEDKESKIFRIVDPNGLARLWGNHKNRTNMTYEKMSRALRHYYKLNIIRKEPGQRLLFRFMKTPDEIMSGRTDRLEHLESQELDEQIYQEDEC
Sequence of HSF1 (Q00613 whole entry): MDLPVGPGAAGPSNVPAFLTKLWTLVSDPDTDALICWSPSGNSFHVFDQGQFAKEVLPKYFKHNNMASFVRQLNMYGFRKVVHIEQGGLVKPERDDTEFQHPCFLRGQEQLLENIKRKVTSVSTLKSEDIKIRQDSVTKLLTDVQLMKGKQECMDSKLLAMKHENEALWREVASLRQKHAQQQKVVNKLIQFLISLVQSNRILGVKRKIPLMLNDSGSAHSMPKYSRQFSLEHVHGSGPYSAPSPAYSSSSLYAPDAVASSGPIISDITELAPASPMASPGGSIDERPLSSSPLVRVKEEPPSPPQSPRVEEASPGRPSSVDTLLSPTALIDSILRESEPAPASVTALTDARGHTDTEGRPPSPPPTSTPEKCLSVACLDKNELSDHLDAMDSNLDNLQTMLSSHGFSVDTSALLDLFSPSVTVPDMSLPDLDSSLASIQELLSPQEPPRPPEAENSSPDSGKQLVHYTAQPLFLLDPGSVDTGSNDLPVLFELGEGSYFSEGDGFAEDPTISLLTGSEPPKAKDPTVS
Sequence of ETV5 (P41161 whole entry): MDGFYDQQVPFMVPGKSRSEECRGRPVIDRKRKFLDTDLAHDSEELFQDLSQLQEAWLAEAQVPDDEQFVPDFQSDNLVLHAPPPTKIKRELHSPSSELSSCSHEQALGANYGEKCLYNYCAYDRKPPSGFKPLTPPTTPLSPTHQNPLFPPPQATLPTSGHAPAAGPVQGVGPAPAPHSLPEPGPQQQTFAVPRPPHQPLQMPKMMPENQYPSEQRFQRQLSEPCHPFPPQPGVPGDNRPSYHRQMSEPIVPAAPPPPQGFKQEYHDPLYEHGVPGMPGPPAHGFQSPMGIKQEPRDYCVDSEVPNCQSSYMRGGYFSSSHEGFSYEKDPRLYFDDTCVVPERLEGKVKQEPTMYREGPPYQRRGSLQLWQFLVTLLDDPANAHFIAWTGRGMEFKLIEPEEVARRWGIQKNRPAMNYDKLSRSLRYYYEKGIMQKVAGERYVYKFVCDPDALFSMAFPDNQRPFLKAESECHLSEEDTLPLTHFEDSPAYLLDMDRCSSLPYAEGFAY
Sequence of CRX (O43186 whole entry): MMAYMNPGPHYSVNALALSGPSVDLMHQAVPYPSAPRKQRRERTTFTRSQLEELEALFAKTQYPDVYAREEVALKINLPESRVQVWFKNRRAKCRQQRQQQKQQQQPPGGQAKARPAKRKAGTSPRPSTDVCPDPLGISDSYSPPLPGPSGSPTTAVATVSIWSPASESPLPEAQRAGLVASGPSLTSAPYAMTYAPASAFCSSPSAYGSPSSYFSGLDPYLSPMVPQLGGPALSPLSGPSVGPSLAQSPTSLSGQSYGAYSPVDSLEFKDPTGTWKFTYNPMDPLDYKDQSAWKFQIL

For TTTGTG, which binding signal [1] is on record?
Its binding signal is 1.23 fold enrichment (6-mer frequency, TF over GST control).

And the binding signal [2]?
The binding signal was 1.17 fold enrichment (6-mer frequency, TF over GST control).

What about the binding signal [3] of the same sequence?
Its binding signal is 1.12 fold enrichment (6-mer frequency, TF over GST control).

What about the binding signal [4] of the same sequence?
The binding signal was 1.15 fold enrichment (6-mer frequency, TF over GST control).

What about the binding signal [5] of the same sequence?
The binding signal was 1.19 fold enrichment (6-mer frequency, TF over GST control).

What about the binding signal [6] of the same sequence?
Its binding signal is 1.38 fold enrichment (6-mer frequency, TF over GST control).

And the binding signal [7]?
The binding signal was 1.25 fold enrichment (6-mer frequency, TF over GST control).

What about the binding signal [8] of the same sequence?
Its binding signal is 1.27 fold enrichment (6-mer frequency, TF over GST control).

What about the binding signal [9] of the same sequence?
Its binding signal is 1.29 fold enrichment (6-mer frequency, TF over GST control).

What about the binding signal [10] of the same sequence?
The binding signal was 1.1 fold enrichment (6-mer frequency, TF over GST control).

And the binding signal [11]?
Its binding signal is 1.23 fold enrichment (6-mer frequency, TF over GST control).

And the binding signal [12]?
The binding signal was 1.12 fold enrichment (6-mer frequency, TF over GST control).

And the binding signal [13]?
The binding signal was 1.11 fold enrichment (6-mer frequency, TF over GST control).

What about the binding signal [14] of the same sequence?
The binding signal was 1.23 fold enrichment (6-mer frequency, TF over GST control).

And the binding signal [15]?
The binding signal was 1.2 fold enrichment (6-mer frequency, TF over GST control).

What about the binding signal [16] of the same sequence?
The binding signal was 1.18 fold enrichment (6-mer frequency, TF over GST control).

What about the binding signal [17] of the same sequence?
The binding signal was 1.13 fold enrichment (6-mer frequency, TF over GST control).

What about the binding signal [18] of the same sequence?
The binding signal was 1.14 fold enrichment (6-mer frequency, TF over GST control).
